Bioassay records deposited in PubChem by National Center for Advancing Translational Sciences (NCATS).
FMDV inh = antivirals against foot and mouth disease virus | actives 1.2% (n = 410,000) | Potency, µM (titrated, usually from 57.9 µM), without a hit: at the highest dose activity change, negative = inhibition, most hits filed as inhibitors | AID 1159524 | FMDV antiviral cell-based qHTS; calls by dose curve; tested in HEK293T cells; note: read-out not given here; nearly all actives have a fitted effect of over 45% in size
AmpC inh no detg = AmpC beta-lactamase inhibition without detergent | P00811 | AmpC nitrocefin hydrolysis, absorbance 480 nm, 0.0001% Triton | actives 0.52% (n = 330,000) | Potency, µM (highest dose often 57.1 µM), without a hit: top-dose activity change, negative = inhibition, most hits filed as inhibitors;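 note: plate controls were no compound for no effect and no enzyme for full effect; nearly all actives have a fitted effect of over 20% in size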
Target sequence (P00811 whole entry, looked up): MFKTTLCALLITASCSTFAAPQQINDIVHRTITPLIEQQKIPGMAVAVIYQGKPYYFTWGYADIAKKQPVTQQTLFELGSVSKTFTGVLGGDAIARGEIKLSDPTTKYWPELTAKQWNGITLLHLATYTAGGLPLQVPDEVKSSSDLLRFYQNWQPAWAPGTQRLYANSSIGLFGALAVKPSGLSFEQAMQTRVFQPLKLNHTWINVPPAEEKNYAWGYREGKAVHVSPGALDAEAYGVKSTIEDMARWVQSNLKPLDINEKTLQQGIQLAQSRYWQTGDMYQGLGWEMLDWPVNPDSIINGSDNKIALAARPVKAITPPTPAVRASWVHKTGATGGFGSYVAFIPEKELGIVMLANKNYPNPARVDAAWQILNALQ
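20 mM phosphate pH 7.0 + 0.01% (detergent screen) or 0.0001% Triton X-100; 5.3 nM AmpC reagent; cpd preinc 15 min RT; nitrocefin (800 uM stock) to start; A480 q20 s × 4 min; Activity was normalised to no-enzyme and no-compound control wells.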
AMA1-RON2 inh = disrupts binding of P. falciparum AMA1 to RON2; AID 720542; Potency, µM (top dose mostly 58.2 µM), without a hit: at the highest dose activity change, negative = inhibition, hits mostly inhibitors; actives 0.2% (n = 360,000); AlphaScreen AMA1-biotinylated RON2 peptide binding;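 note: 0% = vehicle wells and -100% = peptide control; nearly all actives have a fitted effect of over 45% in size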
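AMA1 (3D7) with his tag at 25 nM final met compounds first, then biotinylated RON2 peptide at 25 nM; detection used donor plus acceptor beads, 10 µg/mL apiece, read by AlphaScreen after 30 min at room temperature.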
AmpC detergent = inhibitors of E. coli AmpC beta-lactamase with detergent | P00811 | AmpC hydrolysis of nitrocefin, absorbance 480 nm, 0.01% Triton | Potency, µM (top dose mostly 114 µM), without a hit: at the top dose activity change, negative = inhibition, most hits filed as inhibitors | actives 0.041% (n = 370,000) | AID 485294;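 note: 0% = no-compound wells and -100% = no-enzyme wells; nearly all actives have a fitted effect of over 25% in size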
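AmpC (5.3 nM in the dispensed reagent) in 20 mM phosphate pH 7.0 with 0.01% (detergent screen) or 0.0001% Triton X-100 was preincubated with compounds for 15 min at room temperature. Nitrocefin was then added from an 800 uM solution, and hydrolysis was followed at 480 nm.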
Sm TGR block = S. mansoni TGR enzyme inhibition; Potency, µM (titrated, usually from 114 µM), without a hit: top-dose activity change, negative = inhibition, actives largely listed as inhibitors; actives 3% (n = 360,000); purified TGR, DTNB reduction, TNB absorbance 405 nm; note: nearly all actives have a fitted effect of over 60% in size
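TGR 20 nM + NADPH 100 uM (dispensed conc.), cpd preinc 15 min RT; start with NADPH (500 uM addition) then DTNB (15 mM addition). Kinetic TNB absorbance, 405 nm filter. Four-parameter Hill fit across titration.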
Active calls of the source: *; u = inconclusive; x = no result given; [ ] = remark or other dose. Rows were chosen to be rich in hits. Some 4.1% of all compounds tested hit in one or more screens of this group. Unless noted, calls come from the whole dose curve; as a rule, active = well fitted curve in the direction sought with a large enough effect; inconclusive = small, poorly fitted or top-dose-only effect, or another doubt; inactive = no such curve, though single readings can be large; an effect the other way counts as inactive or inconclusive. Unless noted, % is set by controls: 0 for no effect and ±100 for the full control effect; potency is the fitted concentration of half-maximal effect.

SMILES | FMDV inh | AmpC inh no detg | AMA1-RON2 inh | AmpC detergent | Sm TGR block
CCOC(=O)C1CCN(Cc2ccc(O)c(OC)c2)CC1 | -10.2% | -3.6% | -8.7% | -9.9% | 56.2µM*
CN1CCN(C(=O)C2=C[C@@H](c3ccc(C(F)(F)F)cc3)C[C@@H](OCCCCO)O2)CC1 | -8.0% | 123.9% | -3.0% | 9.8% | 44.7µM*
O=C(Nc1ccccc1)Nc1ncc([N+](=O)[O-])s1 | 10µM* | -20.6%[11.4 µM] | -23.3% | -14.4% | 4.9%
CN1C=C/C(=C\c2cc[n+](C)c3ccccc23)c2ccccc21 | 17.8µM* | -17.1% | -14.1% | u | -1.3%
O=C1S/C(=C/c2ccccc2)C(=O)N1CC(O)Cn1c2ccccc2c2ccccc21 (centres undefined) | -22.4% | 15.8µM* | -12.8% | -11.6% | 0.8%
Cc1cccc(N2CCN(C(=O)Cn3sc4nc(C)cc(C)c4c3=O)CC2C)c1 (centres undefined) | -28.0% | -15.8% | -4.0% | 50.1µM* | -28.1%
CN(C)c1ccc(N=Nc2ccc(C(=O)O)cc2)cc1 | 11.2µM* | -4.4% | 1.4% | 1.8% | 39.8µM*
CC(C)c1nn2c(=O)cc(COC(=O)c3ccc(NC(=O)c4cccs4)cc3)nc2s1 | 14.6% | x | x | 10.7% | 1.7%
Cc1oc(-c2ccccc2NS(C)(=O)=O)nc1CN(C)Cc1ccc(Cl)cc1 | -0.5% | x | x | x | x
CCCCc1c(-c2ccccc2Br)ncn1CCc1ccccc1OC | u | x | -20.0% | x | x
COc1cccc(Cn2c(=O)c(-c3ccc(Cl)cc3)nc3cnc(N4CCOCC4)nc32)c1 | -6.6% | x | x | x | x
O=C(O)C1Nc2c(C(=O)N3CCOCC3)cccc2C2C=CCC12 (centres undefined) | u | -18.8% | -11.3% | u | u
COc1ccc(-c2nn(C)c3sc(C(=O)N4CCN(c5cccc(C)c5C)CC4)cc23)cc1OC | 0.0% | x | x | -0.5% | 25.1µM*
CCCc1nc(C(C)(C)O)c(C(=O)O)n1Cc1ccc(-c2ccccc2-c2nn[nH]n2)cc1 | x | -57.2% | x | 44.7µM* | -0.2%
O=C(Cn1nc2c(cc1=O)CCCC2)Nc1ccccc1C(F)(F)F | -3.7% | x | x | -2.5% | -5.0%
O=C(N1CCOCC1)n1cnc2ccccc21 | x | -3.6% | 0.8% | -8.9% | -4.8%
CCOC(=O)c1ccc(N2CCN(c3ccc(F)cc3)CC2)c(NC(=O)Nc2ccc(CC)cc2)c1 | -1.0% | x | x | -8.2% | 5.6%
COc1cccc(CNc2nc3c(-c4cccc(C)c4)nnn3c3ccccc23)c1 | 2.1% | x | x | 10.5% | 0.9%
CCc1cccc(NC(=O)c2c(C)oc3ncnc(N4CCCCC4)c23)c1 | u | x | x | 25.5% | 4.3%
COc1ccccc1CNC(=O)c1cc2cccc3c2n1CCS3 | -22.4% | x | x | -3.0% | 3.2%
Cc1oc(-c2ccccc2F)nc1CS(=O)CC(=O)NC1CCCCC1 (centres undefined) | 30.9% | 50.2% | 2.0% | u | 31.6µM*
COc1cccc(C(=O)NCc2ccc3[nH]c(C)cc3c2)c1 | 38.1% | -1.5% | -25.5% | -1.1% | 39.8µM*
COc1ccc(OC)c(CN2CCCC(n3cc(C(=O)N4CCCCC4)nn3)C2)c1 (centres undefined) | -3.6% | x | x | x | x
COc1ccc2c(CNCCc3cccs3)c(C(=O)O)n(Cc3ccc(F)cc3Cl)c2c1 | u | x | x | -7.7% | -2.2%
O=[N+]([O-])c1cccc(NC(=S)NCCc2ccccc2)c1 | u | 3.4% | -0.7% | -9.6% | -25.3%
